Reference: PubChem BioAssay AID652067 (The Scripps Research Institute Molecular Screening Center, 2013)
In all, about 370,000 compounds went through this assay and about 5,400 (1.5%) were called active.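 Rule for the calls: active = activation above the mean of all tested compounds plus 3 SD (cut at about 5.5% in these data); inactive = the rest.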 The sample as a whole holds a higher share of actives than the screen did.

System: DAF-12 nuclear receptor (Haemonchus contortus)
Test: H. contortus DAF-12 nuclear receptor activators, primary screen, cell-based, luminescence, HEK293, lit1-tk-luc reporter (AID 652067);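 note: 100% = response to 3 µM Δ7-dafachronic acid high control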
Conditions: HEK293 hcDAF-12 lit1-tk-luc reporter, at 6.8 µM, stronger effect = higher value, 0% DMSO, 100% Δ7-dafachronic acid

activation, inactive:
CC(C)c1cccc(-c2csc(C(O)c3ccccc3)n2)c1 (stereo not drawn) 1%
O=C1C(=O)N(Cc2ccc(-c3ccsc3)cc2)c2ccc(OC(F)(F)F)cc21 1.15%
O=C(NCc1cccs1)C1CCCN(S(=O)(=O)c2ccc([N+](=O)[O-])cc2)C1 (stereo not drawn) -2.29%
O=C(N/N=C/c1ccc(OCC2COCCO2)cc1)c1ccc(Br)cc1 (stereo not drawn) -1.26%
CCc1c(C)nc(SCC(=O)NC2CCCC2)[nH]c1=O -0.17%
COC(=O)[C@]12C[C@H](CC(=O)N3CCN(C(=O)C4CC4)CC3)C(=O)N(CCC3=CCCCC3)C1=C[C@H](C(C)C)O[C@@H]2C1CC1 -1.23%
CC(=O)c1ccc(S(=O)(=O)NCC2CCN(C(=O)C(=O)c3cccs3)CC2)cc1 -1.54%
O=C(CCCCCN1C(=O)C2C3C=CC(C3)C2C1=O)Nc1ccccn1 (stereo not drawn) 2.04%
COC(=O)[C@H](C(C)C)N(CCCc1cn(Cc2ccccc2)nn1)S(=O)(=O)c1ccc(F)cc1Br -4.11%
Cc1c[nH]c2cccc(-c3ccc(Cl)cc3)c12 2.81%
CCCOc1ccc(Oc2c(Cl)cnn(Cc3cccc4ccccc34)c2=O)cc1 0.08%
C=CCN1C(=O)[C@H](CC(=O)NCCCN2CCCC2=O)[C@@]2(C(=O)OCC)CCCC=C12 -0.18%
COC(=O)C1=C(C)N(Cc2ccccc2C(F)(F)F)C(=NCc2ccc(C(F)(F)F)cc2)NC1c1ccc(F)cc1 (stereo not drawn) -0.44%
CC[C@@H](CCC(=O)N(c1ccccc1)c1ccccc1)C1CC1 -2.66%
C=CCN(C(=O)[C@@H](CCCC)[C@@H](O)c1ccc(Cl)cc1)c1ccccc1 -1.78%
CC1(C)OC(=O)C2=C(CC(CCc3ccccc3)OC2c2ccc(Cl)cc2)O1 (stereo not drawn) -1.84%
COC(=O)Cc1nnn2c1[C@H](C)[C@H](c1ccccc1[N+](=O)[O-])OCC2 -0.26%
CNc1ccc([N+](=O)[O-])cc1C(=O)O -0.16%
CCCCOCCCNC(=O)C[C@H]1C[C@@]2(C(=O)OC)C(=C[C@H](COCc3ccccc3)O[C@@H]2C)N(Cc2cccc3ccccc23)C1=O -1.88%
O=S(=O)(Nc1ccc2nc(-c3ccco3)[nH]c2c1)c1ccccc1 1.02%
COC(=O)Cc1nnn2c1[C@H](C)[C@H](c1ccccc1Br)OCC2 -1.44%
CCn1c(=O)n2n(c1=O)[C@@]1(C=C3CCCC[C@H]32)N=C(NC(=O)c2ccccc2)N(Cc2ccccc2)[C@H]1Cc1ccccc1 -1.71%
O=C(NC(=S)Nc1cccc2c(O)cccc12)c1cccc(Br)c1 1.98%
COC(=O)c1cc(N2CCNCC2)nc2ccccc12 0.41%
O=c1c2ccccc2nc2n1C(CSc1ccc(Cl)cc1)CN2 (stereo not drawn) 2.36%
COc1ccccc1C(=O)CSc1nnc(-c2ccccn2)n1-c1ccccc1 -3.35%
C=CCN=C1NC(c2cccc(C(F)(F)F)c2)C(C(=O)OC)=C(C)N1C (stereo not drawn) -0.27%
CN(C)c1ccnc(Nc2ccc(F)cc2)c1C#N 1%
Nc1nc2cc(Cl)ccc2n1N -0.75%
N#Cc1ccc(OC[C@@H](O)CN2CCC(C(O)(c3ccccc3)c3ccccc3)CC2)c(F)c1 0.25%
O=C(NCCCc1ccccc1)[C@H](Cc1ccccc1)NC1(C(=O)NCCc2c[nH]c3ccccc23)CCC1 1.93%
FC(F)(F)c1cccc(NC(=S)OC2CCC23CCC(c2ccccc2)CC3)c1 (stereo not drawn) -0.73%
O=C(CSc1nc2c(c(=O)[nH]1)CCCC2)N1CCCCC1 0.61%
O=C(Nc1cc(Cl)cc(Cl)c1)OCCN1CCCC12CCC(c1ccccc1)CC2 (stereo not drawn) -0.18%
CCC(=O)c1c(CC)c2n3c1=CC[C@H]3CC(Br)C=2 (stereo partly drawn) -2.16%
CCCCCCCCN1C(=O)[C@@H](CC(=O)NCc2ccc(C)o2)C[C@@]2(C(=O)OC)C1=C[C@H](C(C)(C)C)O[C@@H]2C 0.67%
COC(=O)[C@]12C[C@H](CC(=O)NCCc3ccccc3OC)C(=O)N(Cc3ccccc3)C1=C[C@H](C(C)C)O[C@@H]2C1CC1 -0.81%
O=S(=O)(NC(=S)Nc1ccccc1)c1ccc(F)cc1 2.29%
COC(=O)C12C=C3CC(c4ccccc4)=C3C(=O)N1Cc1[nH]c3ccccc3c1C2 (stereo not drawn) 1.08%
CCc1ccccc1NC(=O)CSc1nnc(-c2cccs2)o1 2.25%
COc1ccccc1Nc1ncc(C(C)=O)c(C)n1 -0.49%
CCC(C)C(=O)Nc1cc([N+](=O)[O-])ccc1Cl (stereo not drawn) 1.23%
CC1CCCCN1CCCNC(=O)Cn1ncc2c([nH]c3ccccc32)c1=O (stereo not drawn) 0.15%
COC(=O)c1ccc(CN2C(=O)[C@]3(OCCC=C[C@H]3C)c3c(Br)cccc32)cc1 -3.24%

activation, active:
O=C(Nc1cccnc1Cl)c1cc(-c2ccccc2O)on1 6.07%
c1ccc2[nH]c(-c3nc4ccccc4[nH]3)nc2c1 11.1%
COc1ccc(-c2cn3ccsc3n2)cc1 6.33%
Cc1ccc(OC(=O)c2c(C)nn(-c3ccccc3)c2C)cc1 5.72%
O=C(CSCc1ccccc1)N1CCc2ccccc21 6.78%
CCOc1cccc(/C=C/c2ccc3ccccc3n2)c1OC(C)=O 6.5%
CN(C)CCNC(=O)c1[nH]nc2c1CCc1ccccc1-2 6.06%
CC(CC(=O)Nc1ccccc1)n1ccnc1 (stereo not drawn) 5.72%
Clc1ccc(-c2cc(-c3ccccn3)on2)c(Cl)c1 12.3%
